# Data from the supplement of paper PMC10849652.
# The full data set covers some 7,900 targets. This sample favours those with a hit. About 0.6% of all pairs of compound and target were hits. Values without a mark were called inactive.
# Compound: O=C(CCCCCCC(=O)Nc1ccccc1)NO [vorinostat]
# Test: log2 fold change, soluble protein after heating vs DMSO (PISA); higher = thermal stabilisation; K562 cells, 10 uM, 30 min; active = over 0.2 and 3.5 SD of the protein, either way, in both replicates (recomputed)
# In short: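 K562 cells at 2×10^6 cells/mL were treated for 30 min with 10 μM compound, and aliquots were heated for 3 min over 48°C-58°C before pooling. Extraction used PBS with 0.5% NP-40 at 4°C, and soluble protein was the supernatant after 21,000xg for 90 min, measured by TMTpro 16plex LC-MS/MS with channel sums equalised. Thermal stability values, relative to control samples and from duplicates, are log2 fold changes.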
# Chain of UniProt O14776 (O14776 whole entry, looked up): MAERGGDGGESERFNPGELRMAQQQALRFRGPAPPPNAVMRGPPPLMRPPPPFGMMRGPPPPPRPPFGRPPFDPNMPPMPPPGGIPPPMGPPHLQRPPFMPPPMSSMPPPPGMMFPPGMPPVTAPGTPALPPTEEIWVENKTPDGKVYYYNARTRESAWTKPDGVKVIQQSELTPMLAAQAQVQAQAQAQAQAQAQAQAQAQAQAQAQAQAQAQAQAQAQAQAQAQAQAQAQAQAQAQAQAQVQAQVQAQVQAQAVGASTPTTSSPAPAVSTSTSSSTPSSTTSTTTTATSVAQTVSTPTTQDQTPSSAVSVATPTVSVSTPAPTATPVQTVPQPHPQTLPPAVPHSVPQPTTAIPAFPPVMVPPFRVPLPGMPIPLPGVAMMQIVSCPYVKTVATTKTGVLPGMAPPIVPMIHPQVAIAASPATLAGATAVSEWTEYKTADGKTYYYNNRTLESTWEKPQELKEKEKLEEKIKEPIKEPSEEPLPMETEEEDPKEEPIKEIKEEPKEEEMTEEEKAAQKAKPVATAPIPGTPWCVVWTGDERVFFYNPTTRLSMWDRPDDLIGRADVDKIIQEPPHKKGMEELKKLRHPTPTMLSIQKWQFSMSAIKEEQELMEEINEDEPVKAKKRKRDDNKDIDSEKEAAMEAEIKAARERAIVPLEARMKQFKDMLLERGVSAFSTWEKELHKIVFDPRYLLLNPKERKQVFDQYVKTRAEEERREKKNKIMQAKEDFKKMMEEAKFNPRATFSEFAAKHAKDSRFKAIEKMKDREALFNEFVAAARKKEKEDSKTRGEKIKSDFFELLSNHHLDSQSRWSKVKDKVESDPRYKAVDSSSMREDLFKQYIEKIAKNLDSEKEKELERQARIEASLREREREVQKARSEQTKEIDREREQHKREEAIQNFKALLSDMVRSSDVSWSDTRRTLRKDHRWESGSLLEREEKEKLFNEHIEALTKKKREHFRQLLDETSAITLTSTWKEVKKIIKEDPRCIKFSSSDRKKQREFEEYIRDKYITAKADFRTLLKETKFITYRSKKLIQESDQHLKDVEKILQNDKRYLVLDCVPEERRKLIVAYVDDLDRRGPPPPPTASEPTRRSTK
# Chain of UniProt Q92581 (Q92581 whole entry, looked up): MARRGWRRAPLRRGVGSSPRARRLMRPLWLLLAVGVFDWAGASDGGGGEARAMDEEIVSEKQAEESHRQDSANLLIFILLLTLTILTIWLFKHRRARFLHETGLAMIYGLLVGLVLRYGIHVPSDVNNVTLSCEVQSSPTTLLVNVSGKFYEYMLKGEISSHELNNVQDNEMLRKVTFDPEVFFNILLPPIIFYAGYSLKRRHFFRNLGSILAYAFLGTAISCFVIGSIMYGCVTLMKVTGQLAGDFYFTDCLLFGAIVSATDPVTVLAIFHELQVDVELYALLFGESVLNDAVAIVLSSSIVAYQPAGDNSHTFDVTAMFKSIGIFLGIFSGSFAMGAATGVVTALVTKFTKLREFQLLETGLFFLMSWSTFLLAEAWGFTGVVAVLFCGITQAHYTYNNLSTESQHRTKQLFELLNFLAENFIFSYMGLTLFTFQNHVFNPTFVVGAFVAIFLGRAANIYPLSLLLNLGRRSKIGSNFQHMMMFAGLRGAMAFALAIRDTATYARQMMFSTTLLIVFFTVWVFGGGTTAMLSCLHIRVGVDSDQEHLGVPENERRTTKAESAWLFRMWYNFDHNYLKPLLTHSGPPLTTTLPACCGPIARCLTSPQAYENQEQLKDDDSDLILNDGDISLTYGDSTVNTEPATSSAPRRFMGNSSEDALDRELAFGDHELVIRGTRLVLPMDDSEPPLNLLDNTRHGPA
# Chain of UniProt Q02447 (Q02447 whole entry, looked up): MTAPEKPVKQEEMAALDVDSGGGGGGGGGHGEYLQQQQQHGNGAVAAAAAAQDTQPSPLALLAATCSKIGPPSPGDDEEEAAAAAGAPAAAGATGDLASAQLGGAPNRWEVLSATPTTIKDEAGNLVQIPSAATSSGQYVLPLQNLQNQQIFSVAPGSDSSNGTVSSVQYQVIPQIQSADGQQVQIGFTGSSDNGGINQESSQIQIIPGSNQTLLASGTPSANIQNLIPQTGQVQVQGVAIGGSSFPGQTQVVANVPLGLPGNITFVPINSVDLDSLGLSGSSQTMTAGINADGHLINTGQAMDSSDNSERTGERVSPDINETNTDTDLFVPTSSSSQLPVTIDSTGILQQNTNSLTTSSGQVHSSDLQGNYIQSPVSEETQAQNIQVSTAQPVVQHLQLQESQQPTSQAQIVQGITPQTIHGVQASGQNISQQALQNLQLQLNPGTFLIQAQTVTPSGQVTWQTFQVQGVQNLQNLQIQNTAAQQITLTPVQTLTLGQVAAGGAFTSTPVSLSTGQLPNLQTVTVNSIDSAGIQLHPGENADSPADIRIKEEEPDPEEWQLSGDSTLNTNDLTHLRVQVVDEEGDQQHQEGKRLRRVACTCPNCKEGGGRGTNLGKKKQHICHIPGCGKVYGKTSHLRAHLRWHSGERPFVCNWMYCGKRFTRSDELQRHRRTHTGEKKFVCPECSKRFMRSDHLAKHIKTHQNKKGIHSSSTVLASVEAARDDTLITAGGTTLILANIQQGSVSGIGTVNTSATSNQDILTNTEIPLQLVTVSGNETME
# Chain of UniProt Q9NXE4 (Q9NXE4 whole entry, looked up): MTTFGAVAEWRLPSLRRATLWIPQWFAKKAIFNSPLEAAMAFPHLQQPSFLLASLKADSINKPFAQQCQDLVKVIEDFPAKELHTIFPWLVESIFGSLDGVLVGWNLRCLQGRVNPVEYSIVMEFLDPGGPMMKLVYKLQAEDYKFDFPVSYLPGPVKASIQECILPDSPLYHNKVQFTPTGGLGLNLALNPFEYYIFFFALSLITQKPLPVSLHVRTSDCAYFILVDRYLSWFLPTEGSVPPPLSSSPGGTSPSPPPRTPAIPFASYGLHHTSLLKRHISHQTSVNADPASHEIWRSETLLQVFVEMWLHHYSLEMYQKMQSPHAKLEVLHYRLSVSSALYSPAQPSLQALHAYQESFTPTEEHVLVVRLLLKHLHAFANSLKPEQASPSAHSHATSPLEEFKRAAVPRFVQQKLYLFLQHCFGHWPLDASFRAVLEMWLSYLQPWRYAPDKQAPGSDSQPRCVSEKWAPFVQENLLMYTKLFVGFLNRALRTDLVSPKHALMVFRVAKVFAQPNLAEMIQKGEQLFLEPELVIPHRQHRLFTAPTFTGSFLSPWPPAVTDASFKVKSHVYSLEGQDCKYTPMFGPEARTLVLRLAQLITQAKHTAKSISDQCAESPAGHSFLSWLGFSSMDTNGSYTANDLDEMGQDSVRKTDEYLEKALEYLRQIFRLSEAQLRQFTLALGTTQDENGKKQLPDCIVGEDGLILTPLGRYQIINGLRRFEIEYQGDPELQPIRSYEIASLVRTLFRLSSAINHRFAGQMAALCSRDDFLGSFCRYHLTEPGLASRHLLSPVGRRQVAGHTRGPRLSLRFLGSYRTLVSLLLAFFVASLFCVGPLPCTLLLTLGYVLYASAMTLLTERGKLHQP
# Chain of UniProt P27105 (P27105 whole entry, looked up): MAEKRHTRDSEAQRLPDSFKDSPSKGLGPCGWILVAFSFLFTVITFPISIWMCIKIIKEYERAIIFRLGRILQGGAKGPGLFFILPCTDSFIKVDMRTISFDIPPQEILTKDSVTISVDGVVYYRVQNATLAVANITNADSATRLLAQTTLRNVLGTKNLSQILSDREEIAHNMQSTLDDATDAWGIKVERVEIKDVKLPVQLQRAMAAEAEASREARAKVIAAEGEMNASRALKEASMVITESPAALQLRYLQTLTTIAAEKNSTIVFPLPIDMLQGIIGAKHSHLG
# Chain of UniProt Q9UP52 (Q9UP52 whole entry, looked up): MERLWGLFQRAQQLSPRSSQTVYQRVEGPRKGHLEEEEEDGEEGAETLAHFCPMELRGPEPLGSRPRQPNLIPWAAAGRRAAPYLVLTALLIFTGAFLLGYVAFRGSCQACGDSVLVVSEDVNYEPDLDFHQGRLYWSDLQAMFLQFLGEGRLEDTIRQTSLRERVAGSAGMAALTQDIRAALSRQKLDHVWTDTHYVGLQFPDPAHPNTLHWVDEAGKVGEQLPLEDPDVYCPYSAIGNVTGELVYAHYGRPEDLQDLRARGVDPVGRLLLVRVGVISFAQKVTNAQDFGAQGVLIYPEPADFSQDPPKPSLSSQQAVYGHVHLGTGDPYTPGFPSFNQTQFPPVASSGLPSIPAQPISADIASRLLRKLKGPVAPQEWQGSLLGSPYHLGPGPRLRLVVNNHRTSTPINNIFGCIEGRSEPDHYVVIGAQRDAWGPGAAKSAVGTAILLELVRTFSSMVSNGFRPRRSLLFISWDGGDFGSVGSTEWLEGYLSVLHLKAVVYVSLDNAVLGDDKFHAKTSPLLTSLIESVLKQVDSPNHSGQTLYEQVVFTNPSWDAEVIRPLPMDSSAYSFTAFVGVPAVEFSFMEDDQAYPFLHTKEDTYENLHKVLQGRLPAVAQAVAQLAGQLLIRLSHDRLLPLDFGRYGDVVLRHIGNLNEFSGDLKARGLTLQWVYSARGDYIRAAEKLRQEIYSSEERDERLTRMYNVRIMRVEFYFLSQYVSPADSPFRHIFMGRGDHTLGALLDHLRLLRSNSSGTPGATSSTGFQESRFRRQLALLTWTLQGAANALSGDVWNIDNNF
# Chain of UniProt Q15005 (Q15005 whole entry, looked up): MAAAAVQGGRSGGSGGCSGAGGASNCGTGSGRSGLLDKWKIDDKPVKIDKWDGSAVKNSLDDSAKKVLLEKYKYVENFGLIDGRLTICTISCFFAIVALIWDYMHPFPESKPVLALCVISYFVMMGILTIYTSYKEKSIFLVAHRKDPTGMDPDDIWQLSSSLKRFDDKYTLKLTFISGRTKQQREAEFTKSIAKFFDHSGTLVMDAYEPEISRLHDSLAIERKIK
# Chain of UniProt Q16629 (Q16629 whole entry, looked up): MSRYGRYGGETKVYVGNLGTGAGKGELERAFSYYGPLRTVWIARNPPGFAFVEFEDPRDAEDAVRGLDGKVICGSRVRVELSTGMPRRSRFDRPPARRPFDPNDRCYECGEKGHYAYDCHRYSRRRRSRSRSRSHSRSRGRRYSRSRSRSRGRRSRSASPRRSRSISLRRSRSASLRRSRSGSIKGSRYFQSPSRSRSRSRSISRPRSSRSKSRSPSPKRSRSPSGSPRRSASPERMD
row,Target,log2 fold change
1,TCERG1 (UniProt O14776),0.129
2,SPCS2 (UniProt Q15005),0.024
3,TK1 (UniProt K7ERV3),-0.003
4,SP3 (UniProt Q02447),-0.026
5,STARD3 (UniProt Q14849),-0.021
6,SRSF6 (UniProt Q13247),0.084
7,SPTBN1 (UniProt Q01082),0.026
8,SNX15 (UniProt Q9NRS6),0.436 (active)
9,SRSF11 (UniProt Q05519),0.06
10,SLC27A2 (UniProt O14975),-0.053
11,SPPL2B (UniProt Q8TCT7),-0.013
12,SMPD4 isoform 4 (UniProt Q9NXE4),0.084
13,SLC9A6 isoform 2 (UniProt Q92581),-0.078
14,TGFBI (UniProt Q15582),0.309
15,TACC2 (UniProt O95359),-0.033
16,STXBP5 (UniProt Q5T5C0),0.004
17,STOM (UniProt P27105),0.025
18,SRSF7 (UniProt Q16629),0
19,SYNE2 isoform 2 (UniProt Q8WXH0),0.072
20,SLC38A9 (UniProt Q8NBW4),0.007
21,TBRG4 (UniProt Q969Z0),0.201
22,SMARCA4 (UniProt P51532),0.038
23,TFR2 (UniProt Q9UP52),0.002
